ChEMBL document CHEMBL3988442, “University of Dundee, Small-Polar-MMV Screening Library” (2021)
Among all 48,000 compounds or so, about 13,000 (27%) showed an effect of 50% or more. The list shows a part of the results.

System: Wolbachia pipientis
Assay: Anti-Wolbachia Cell-Based Screen
Format: functional
Set-up: scale not given: in the data most compounds retested in dose-response had high values
Conditions: 5 µM

Row | Structure (SMILES) | Percent Effect [%]
1 | CC1CCCCN1C(=O)c1nc2c(n1C(C)C)CCN(C)C2.O=C(O)C(F)(F)F (stereo not given) | 0.8763
2 | Cc1noc(C)c1CCC(=O)N1CCN(CCn2cccn2)CC1 | -16.11
3 | CCC1c2ccccc2CCN1C(=O)c1ccnc(C(=O)OC)c1 (stereo not given) | -12.45
4 | CC(NC1(CNS(C)(=O)=O)CCOCC1)c1ccccc1 (stereo not given) | 3.887
5 | O=C(NCC1=CCCCC1)C(c1cccnc1)N1CCOCC1 (stereo not given) | -8.257
6 | Cc1cnc(CN2CCC(N(C)Cc3nnc(C4CC4)n3C)C2)cn1 (stereo not given) | -1.467
7 | Cc1cc(-c2nn3c(C4CC4)nnc3s2)on1 | 189.6
8 | O=C(Nc1ccccc1C(=O)NCCN1CCOCC1)c1ccco1 | 0.2432
9 | Cc1cc(NC(=O)Cc2ccc3c(c2)OCO3)n(C)n1 | 120.5
10 | CN(C)Cc1nnc2n1CCCN(C(=O)c1c[nH]cn1)C2 | -1.146
11 | OC1(CNc2cc(C(F)(F)F)nc3ccccc23)CCOCC1 | 28.2
12 | COCC(O)CN1CCC(NC(=O)c2cscc2C)CC1 (stereo not given) | -6.433
13 | Cc1cc(C)c2nc(C)cc(C(=O)NC(C)c3nnn[nH]3)c2c1 (stereo not given) | 1.105
14 | Cc1cc(=O)[nH]cc1C(=O)N1Cc2ccccc2N(C)CC1C (stereo not given) | 102.2
15 | CC1CCCCN1C(=O)c1ccc(Br)s1 (stereo not given) | 10.55
16 | CCN1CCOC(CNCc2csc(C)n2)C1 (stereo not given) | 88.2
17 | Cn1c(CN2CCN(CC3CC3)CC2)nnc1C1CCC1 | -1.801
18 | O=S(=O)(Cc1ccccc1CN1CC[C@H](CO)[C@H](O)C1)c1ccccc1 | -17.78
19 | Cc1cnn(CC2CN(c3ncnc4ccccc34)CCO2)c1 (stereo not given) | -26.67
20 | CCN(Cc1ccncc1)C(=O)c1cn(CC2CCCNC2)nn1 (stereo not given) | -3.068
21 | Cn1c2c(ccc1=O)CCN(Cc1ccoc1)CC2.O=C(O)C(F)(F)F | 97.4
22 | Cc1nsc(NC(=O)NC2CCOCC2)n1 | 5.232

Row | Structure (SMILES) | Percent Effect [%]
23 | COCCc1noc(CNCC2CCCN2c2cccnn2)n1 (stereo not given) | 10.85
24 | O=C(NCc1cc(=O)n2c(n1)CN(CC1CC1)CCC2)c1ccsc1.O=C(O)C(F)(F)F | 88.56
25 | Cc1ccc(C#N)c(N2CCC(c3nccn3Cc3cscn3)CC2)n1 | -1.954
26 | CCOc1ccc(CC(=O)N2CCN(c3nccn3CC)CC2)cc1.Cl | 105.4
27 | CN(C)S(=O)(=O)CCCOc1cccc(-n2ccnc2)c1 | -3.335
28 | Cc1cc(CCC2CN(CC3(O)CCCCC3)CCO2)ncn1 (stereo not given) | 116.4
29 | O=C(c1cnc(C2CC2)nc1)N1CCCC(c2nccs2)C1 (stereo not given) | 70.5
30 | CC(C)c1nc(-c2cc(C(=O)N3CCN(C)CC3)c3ccccn23)cs1.O=C(O)C(F)(F)F | -39.55
31 | COc1cc(OC)cc(N2CCC(NC(=O)c3cccn3C)CC2)c1 | -13.09
32 | O=C(c1ccn(-c2ccc(F)cc2)n1)N1CCCC(n2ccnc2)C1 (stereo not given) | 97.03
33 | O=C(COC1CCCCC1)Nc1ccn(Cc2cccnc2)n1 | 3.333
34 | O=C(c1ccc(S(=O)(=O)NCC(F)F)cc1)N1CC[C@H]2CNC[C@H]21 | -11.61
35 | CCN1CC(COc2ccc(OC)cc2)Oc2ccncc2S1(=O)=O (stereo not given) | 109.7
36 | CCc1ncnc(N2CCOCC2C2CC2)c1F (stereo not given) | 106.4
37 | CN(C)C(=O)COCc1nnc2n1CCN(Cc1ccoc1)C2.O=C(O)C(F)(F)F | -2.89
38 | O=C1N(c2ccc(F)cc2)Cc2nc(=O)n(Cc3cccc(Cl)c3)n21 | -4.998
39 | O=C(O)C(F)(F)F.O=C(c1ccsc1)N1CCO[C@@H]2CN(Cc3ccccn3)CC[C@@H]2C1 | 3.038
40 | CN(C)C(=O)N1CC(=O)NCC12CCN(C(=O)c1ccco1)C2 (stereo not given) | -32.82
41 | Cc1nccn1-c1ccc(=O)n(CCNC(=O)c2c(F)cccc2Cl)n1 | 122.2
42 | O=C(CCc1ccco1)Nc1cccc(S(=O)(=O)C(F)F)c1 | 1.803
43 | COc1ccnc(CN2CCC=C(C(C)NC(C)=O)C2)c1OC (stereo not given) | -37.4
44 | Cc1ccc(-c2nn3c(nc2=O)-c2ccccc2NC3C(=O)O)cc1C (stereo not given) | -8.788

Row | Structure (SMILES) | Percent Effect [%]
45 | CCc1nnc2n1CCN(Cc1csc(-c3ccsc3)n1)C2 | -5.09
46 | Cc1cc(C(=O)Nc2nnn[nH]2)ccc1I | -9.005
47 | CN(CCCc1ccc(C(F)(F)F)cc1)Cc1nccn1C | -12.04
48 | CCc1nnc2n1CCN(CC(O)CN1CCC(C)CC1)C2 (stereo not given) | -4.838
49 | CC(NC(=O)c1cccs1)C(=O)NS(=O)(=O)c1cccc(C#N)c1 (stereo not given) | 3.018
50 | CCc1ccc(NC(=O)CCN2CC(n3nc(C)cc3C)C2)cc1 | 87.75
51 | Cc1cc(C(=O)NCc2ccc(N3CCCC(C(N)=O)C3)cc2)[nH]n1 (stereo not given) | -1.321
52 | Cn1cnnc1S(=O)(=O)C1CCN(S(=O)(=O)c2ccc(F)c(Cl)c2)CC1 | -4.538
53 | O=C(Cn1nc2c(cc1=O)CSCC2)NC(Cc1ccccc1)C(=O)O (stereo not given) | 28.51
54 | CC(C)n1c2ccccc2c2c1cc(C(=O)N(C)C)n2C | 109.8
55 | CC(C)(C)c1nnc(CN2CCOC(Cn3cccn3)C2)o1 (stereo not given) | -7.281
56 | COc1ccc(/C=C/CN2CCC3(CC2)CN(C)C(=O)O3)cc1 | -13.05
57 | COc1cccc(CN(Cc2ccco2)Cc2[nH]cnc2C)c1.O=C(O)CC(O)(CC(=O)O)C(=O)O | 156.3
58 | Cl.O=C(CCc1cccc(C2CCNCC2)n1)N1CCCCC1 | 116.4
59 | Cc1nnsc1C(=O)N1CCCC(c2nccn2Cc2cscn2)C1 (stereo not given) | 19.06
60 | CN(CC1CCC1)C(=O)Nc1cccnc1-n1cncn1 | -2.5
61 | Cc1cnn(CC2CCCN2C(=O)c2cnc3n[nH]c(C)c3c2)c1 (stereo not given) | 1.676
62 | CC(c1nc(C2CC2)no1)N(C)Cc1cccc(F)c1 (stereo not given) | 12.3
63 | COC(=O)N1CCC2(CC1)CC(c1ccccc1)CN(C)C2 (stereo not given) | -13.78
64 | NC(=O)CN1CCC(C(=O)N2CCCC(OCc3cccnc3)C2)CC1 (stereo not given) | -8.18
65 | COc1cccc(C2CCN2C(=O)c2cnccn2)c1 (stereo not given) | -9.896
